The structures appear in SMILES notation. The source made the active and inactive calls.

A short description of test [1]: anti-His antibody binders, primary screen, artefact control for SMM control protein annotation, biochemical, small-molecule microarray, 635 nm fluorescence (AID 1128).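 Further: score merges feature fluorescence with signal-to-noise for each printed compound spot.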 Particulars: anti-His Alexa647 antibody binding, higher = more signal.
In test [2] the test system is Human papillomavirus type 1a E7 protein (residues 1-88). Description: HPV1a E7 small-molecule binders, primary screen, biochemical, small-molecule microarray, residues 1-88, 635 nm (AID 1129). Particulars: small-molecule microarray binding, fluorescence 635 nm; higher = more signal.
Test [3] has as its target Focal adhesion kinase 1 (Homo sapiens) (UniProt Q05397). The experiment in a line: small-molecule microarray binders of FAK, primary screen, biochemical, 635/667 nm fluorescence, BSA, DTT (AID 1130).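 Further: composite of spot emission at 667 nm and signal to noise over triplicate slides.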 Particulars: PTK2 binding, 635 nm fluorescence, higher = more signal.
The test system of test [4] is Fibrinogen (Alexa647-labelled). Description: fibrinogen binders on compound microarrays, profiling panel, artefact control for SMM control-protein annotation, biochemical, small-molecule microarray, 635/667 nm fluorescence (AID 1131).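 Further: z-score merges 667 nm fluorescence with per-spot signal-to-noise over triplicate slides.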 Particulars: fibrinogen-A647 binding fluorescence, higher = more signal.
Test [5] addresses Follistatin (Homo sapiens) (UniProt P19883). Description: follistatin binders on small-molecule microarrays, primary screen, biochemical, small-molecule microarray, 635/667 nm fluorescence (AID 1132). Particulars: FST binding, 635 nm fluorescence, higher = more signal.
In test [6] the target is Fibroblast growth factor 2 (Homo sapiens) (UniProt P09038). Description: FGF2 binders on small-molecule microarrays, primary screen, biochemical, small-molecule microarray, 635/667 nm fluorescence (AID 1133). Particulars: small-molecule microarray binding, FGF2, fluorescence 635/667; higher = more signal.
Test [7] is described as follows: mitochondrial membrane potential change in A549 cells, profiling panel, cell-based, JC-1 fluorescence, basal, 24 h, 100 nL (AID 1138).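 Further: A549 lung adenocarcinoma cells under basal conditions with no added stimulus; test concentration not given here.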 Particulars: higher = more signal.
In another test the test system is Lefty1. Description: Lefty1 binders on small-molecule microarrays, primary screen, biochemical, small-molecule microarray, 635/667 nm fluorescence (AID 1139). Particulars: small-molecule microarray binding, fluorescence 635/667; higher = more signal.
The subject of test [8] is wheat germ agglutinin (Triticum aestivum), Alexa647-labelled. Description: wheat germ agglutinin binders on compound microarrays, profiling panel, artefact control for SMM control-protein annotation, biochemical, small-molecule microarray, 635/667 nm fluorescence (AID 1140).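 Further: score merges 667 nm feature emission with signal to noise over triplicate slides.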 Particulars: WGA-A647 binding, 635 nm fluorescence, higher = more signal.
Test [9] deals with Luciferin 4-monooxygenase (Photinus pyralis) (UniProt P08659). The experiment in a line: firefly luciferase enzyme inhibitors, primary screen, biochemical, luminescence, purified enzyme, 2006 set (AID 1141).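 Further: cell-free assay with purified firefly luciferase at 100 ng per well in PBS; test concentration not given here.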 Particulars: SteadyGlo luminescence, 30 min, higher = more signal, called active from +8 up or from −8 down.
Luciferin 4-monooxygenase (Photinus pyralis), sequence (P08659 whole entry, looked up): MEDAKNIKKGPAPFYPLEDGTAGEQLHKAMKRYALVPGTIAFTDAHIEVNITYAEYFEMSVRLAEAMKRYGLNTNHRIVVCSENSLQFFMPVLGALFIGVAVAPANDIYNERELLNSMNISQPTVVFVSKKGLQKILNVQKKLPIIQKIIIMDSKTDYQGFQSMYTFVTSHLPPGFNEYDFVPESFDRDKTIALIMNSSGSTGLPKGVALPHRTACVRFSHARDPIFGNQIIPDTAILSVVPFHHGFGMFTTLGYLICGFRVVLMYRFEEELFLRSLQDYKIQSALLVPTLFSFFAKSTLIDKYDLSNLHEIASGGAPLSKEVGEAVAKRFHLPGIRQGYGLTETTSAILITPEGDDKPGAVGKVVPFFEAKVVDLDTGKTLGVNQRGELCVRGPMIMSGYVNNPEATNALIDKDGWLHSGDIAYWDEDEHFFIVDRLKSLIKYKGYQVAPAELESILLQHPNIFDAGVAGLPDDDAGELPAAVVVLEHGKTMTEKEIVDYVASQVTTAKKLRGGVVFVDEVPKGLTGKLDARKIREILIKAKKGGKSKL

Follistatin (Homo sapiens), sequence (P19883 whole entry, looked up): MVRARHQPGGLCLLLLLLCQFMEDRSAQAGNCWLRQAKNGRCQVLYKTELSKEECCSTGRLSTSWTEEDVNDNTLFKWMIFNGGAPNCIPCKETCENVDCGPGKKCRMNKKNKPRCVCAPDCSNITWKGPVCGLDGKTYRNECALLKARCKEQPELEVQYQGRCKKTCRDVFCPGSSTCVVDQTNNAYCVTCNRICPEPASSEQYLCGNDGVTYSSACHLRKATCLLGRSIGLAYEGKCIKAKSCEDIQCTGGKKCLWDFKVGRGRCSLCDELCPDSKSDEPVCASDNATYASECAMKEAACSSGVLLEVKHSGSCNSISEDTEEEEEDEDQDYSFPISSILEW
Fibroblast growth factor 2 (Homo sapiens), sequence (P09038 whole entry, looked up): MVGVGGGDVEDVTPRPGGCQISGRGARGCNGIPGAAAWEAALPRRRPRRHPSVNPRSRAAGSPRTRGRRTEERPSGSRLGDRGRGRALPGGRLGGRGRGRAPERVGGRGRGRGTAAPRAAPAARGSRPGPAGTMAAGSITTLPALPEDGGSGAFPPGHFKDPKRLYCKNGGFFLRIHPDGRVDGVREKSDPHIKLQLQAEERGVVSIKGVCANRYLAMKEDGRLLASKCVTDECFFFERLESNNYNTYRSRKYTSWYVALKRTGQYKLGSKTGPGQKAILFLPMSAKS
Focal adhesion kinase 1 (Homo sapiens), sequence (Q05397 whole entry, looked up): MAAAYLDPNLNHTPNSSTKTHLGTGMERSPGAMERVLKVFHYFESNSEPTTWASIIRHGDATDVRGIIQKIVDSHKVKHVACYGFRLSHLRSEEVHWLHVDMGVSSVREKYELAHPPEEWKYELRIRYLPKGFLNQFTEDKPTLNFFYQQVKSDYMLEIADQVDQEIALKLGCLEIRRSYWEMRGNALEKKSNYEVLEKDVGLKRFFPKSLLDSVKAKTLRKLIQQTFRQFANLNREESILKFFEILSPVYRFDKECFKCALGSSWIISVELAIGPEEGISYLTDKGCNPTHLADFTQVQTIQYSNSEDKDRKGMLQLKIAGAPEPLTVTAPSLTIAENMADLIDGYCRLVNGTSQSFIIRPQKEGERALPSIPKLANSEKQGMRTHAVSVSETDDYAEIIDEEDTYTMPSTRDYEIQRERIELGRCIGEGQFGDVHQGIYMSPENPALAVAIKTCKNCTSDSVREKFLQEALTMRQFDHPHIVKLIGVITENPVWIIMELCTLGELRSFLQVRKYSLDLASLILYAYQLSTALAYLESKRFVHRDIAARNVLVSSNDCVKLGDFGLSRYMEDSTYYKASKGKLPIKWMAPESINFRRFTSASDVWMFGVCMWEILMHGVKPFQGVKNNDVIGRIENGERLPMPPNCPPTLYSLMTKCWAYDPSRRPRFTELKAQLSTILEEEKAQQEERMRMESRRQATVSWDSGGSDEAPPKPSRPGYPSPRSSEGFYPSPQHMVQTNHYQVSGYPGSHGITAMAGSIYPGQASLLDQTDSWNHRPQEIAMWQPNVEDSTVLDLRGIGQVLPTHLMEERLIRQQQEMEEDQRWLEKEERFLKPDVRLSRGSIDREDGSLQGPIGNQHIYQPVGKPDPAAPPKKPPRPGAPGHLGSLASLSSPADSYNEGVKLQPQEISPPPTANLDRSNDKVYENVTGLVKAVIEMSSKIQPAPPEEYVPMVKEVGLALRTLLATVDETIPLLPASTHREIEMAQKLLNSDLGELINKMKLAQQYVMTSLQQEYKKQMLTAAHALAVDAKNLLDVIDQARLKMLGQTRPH

With `COCC(=C=CC[C@H](O)c1ccc(OCCO)cc1)C[C@H](O)COCc1ccccc1`, the composite z-score in test [1] amounted to 1.35; in [2] it was 0.887; in test [3], 0.453; in [4] it was 0.31; in [5] it was 1.21; in [6], 0.372. Also, the composite z-score with Lefty1 turned out to be 0.722; in test [8], 0.624. The z-score is 0.743 in test [7] and -0.627 (inactive) in [9].
For the molecule `CCOC(=O)C[C@H]1[C@H](OC(=O)c2ccccc2-c2ccccc2)[C@@H](NC(=O)c2ccc3ccccc3n2)c2cc(OCCCO)ccc2N1C(=O)c1ccc2ccccc2n1`, the composite z-score is 1.22 in [1]; 0.374 in test [2]; 0.281 in test [3]; 0.74 in [4]; 0.474 in test [5]; 0.202 in test [6]. Besides, the results for the composite z-score (in the test on Lefty1; in test [8]) were 0.659 and 0.0363, respectively. The z-score was 0.481 in test [7] and 0.761 (inactive) in [9].
For `C=C(/C(=C/C[C@@H](OC(=O)c1ccncc1)c1ccc(OCCO)cc1)c1cc(C(=O)OC)ccc1OC)C(C)C`, the composite z-score is 0.217 in [1]; 1.19 in test [2]; -0.4 in test [3]; 0.135 in [4]; 0.623 in test [5]; 0.417 in [6]. Also, the composite z-score was determined as 0.632 in the test on Lefty1 and 0.592 in [8]. Also, the z-score in [7] is 0.628; in [9], -0.467 (inactive).
For `CCOC(=O)C1=CC[C@@H](c2ccccc2C(F)(F)F)N(S(=O)(=O)c2ccc(C)cc2)C1`, the composite z-score came to 1.62 in test [1]; 1.18 in test [2]; 0.406 in [3]; 0.836 in test [4]; 0.877 in [5]; 0.633 in [6]. Further, the composite z-score in the test with Lefty1 is -0.356; in test [8] it was 0.989. Besides, the z-score is 1.9 in test [7] and 0.515 (inactive) in test [9].
In the case of `C[C@]12C(=O)N(CCCCCCO)[C@@H]3C(=O)N(c4ccc(Cl)cc4)CC=CC31O[C@@H]1/C=C\CCCOC(=O)C12` (stereo not given in full), the composite z-score is 0.0039 in [1]; -0.401 in test [2]; 0.657 in test [3]; -2.42 in [4]; -0.448 in test [5]; -1.12 in test [6]. Besides, the composite z-score in the test with Lefty1 was -0.408; in test [8] it was 0.608. Moreover, the z-score is 0.846 in [7] and -1.64 (inactive) in test [9].
Consider `O=C1c2ccccc2[C@](Cc2ccccc2I)(C(=O)NCCN2CCOCC2)[C@H](c2ccc(CO)cc2)N1Cc1ccccc1`, for which the composite z-score in [1] worked out at 0.0765; in test [2], 1.2; in [3] it was 0.964; in test [4], 0.598; in test [5], 1.26; in [6], 0.146. The composite z-score in the test with Lefty1 turned out to be 0.98; in test [8], 0.458. For the same molecule, the values for the z-score in test [7] and in test [9] were 0.803 and -0.0588 (inactive), respectively.
Consider `C=CCN1C(=O)[C@@]2(O[C@@H](CCO)[C@H]([Si](C)(C)c3ccc(OC)cc3)[C@H]2C)c2cc(N3C(=O)c4ccccc4Oc4ccccc43)ccc21`, for which the composite z-score was 0.939 in test [1]; 0.551 in [2]; 0.17 in test [3]; 0.485 in test [4]; 0.144 in [5]; 0.675 in test [6]. Moreover, the composite z-score stood at 0.24 with Lefty1 and 0.615 in test [8]. In addition, the z-score is 0.00401 in [7] and -1.49 (inactive) in [9].
`C=CCOC(=O)[C@H]1[C@@H]2C(=O)O[C@@H](c3ccccc3)[C@@H](c3ccccc3)N2[C@@H](c2ccc(OCCOC(=O)[C@H]3C[C@H]4C(=O)N[C@@H](CCCC[N+](C)(C)C)C(=O)N4[C@H]3c3cccc(OCCO)c3)cc2)[C@]12C(=O)Nc1ccc(I)cc12`: the composite z-score in test [1] turned out to be 1.21; in test [2], 0.915; in test [3], 0.293; in test [4], 0.82; in test [5], 1.34; in test [6], 1.7. Besides, the composite z-score came out at 0.761 in the test with Lefty1 and 0.19 in [8]. Moreover, the values for the z-score in test [7] and in [9] were -1.45 and -0.678 (inactive), respectively.
For `COc1ccc(NC(=O)O[C@H]2[C@H](OC(=O)Nc3ccc4c(c3)OCO4)[C@@H](OC(=O)Nc3ccc4c(c3)OCO4)[C@@H](OC)O[C@@H]2CO)cc1`, the composite z-score amounted to 1.34 in test [1]; 1.25 in [2]; 0.316 in [3]; 0.922 in test [4]; 1.16 in test [5]; 0.802 in test [6]. In addition, the composite z-score was 0.598 with Lefty1 and 0.943 in test [8]. Besides, the results for the z-score in test [7] and in [9] were -0.669 and -4.27 (inactive), respectively.
Regarding `CC(=O)NCCCC[C@@H]1NC(=O)[C@@H]2C[C@H](C(=O)O)[C@H](c3ccc(O)cc3)N2C1=O`, the composite z-score in [1] is 2.07; in [2], -1.12; in test [3], -0.58; in test [4], -0.408; in test [5], -0.893; in test [6] it was -1.15. Further, the composite z-score with Lefty1 is -1.71; in test [8] it was -0.885. The z-score is -0.61 in test [7] and 0.75 (inactive) in test [9].
Consider `CCOC(=O)C1=CC[C@@H](c2cc(Cl)ccc2Cl)N(S(=O)(=O)c2ccc(C)cc2)[C@H]1c1ccc(OC)cc1`, for which the composite z-score in test [1] was -0.128; in test [2] it was -0.199; in test [3], 0.262; in [4], -1.17; in test [5], 0.258; in test [6], -0.413. Further, the composite z-score in the test with Lefty1 was -0.526; in test [8] it was 0.0203. Also, the z-score in test [7] was 0.581; in test [9], 0.953 (inactive).
As for `NC(=O)NCC#Cc1ccc2c(c1)[C@]1(C(=O)N2)[C@H](c2ccc(O)cc2)N2[C@H](c3ccccc3)[C@H](c3ccccc3)OC(=O)[C@H]2[C@@H]1C(=O)Nc1nc2ccccc2s1`, the composite z-score in test [1] is -0.185; in [2] it was 0.622; in test [3], -0.15; in test [4], 0.666; in [5], 1.44; in test [6], 1.49. For the same molecule, the figures for the composite z-score (with Lefty1; in [8]) were 0.9 and 0.717, respectively. Further, the z-score was -2.24 in test [7] and -1.49 (inactive) in [9].
For the molecule `COc1cc(CO)cc(I)c1O[C@H]1C=C(C(=O)NCCO)C[C@@H](N(CC2CCCCC2)C(=O)c2ccc(C(F)(F)F)cc2)[C@@H]1O`, the composite z-score in test [1] stood at 0.0463; in test [2], 0.621; in [3] it was 0.0469; in test [4], 0.367; in test [5] it was 0.578; in [6] it was 0.12. Also, the composite z-score in the test with Lefty1 came to 0.784; in test [8] it was 0.193. Further, the z-score was 0.53 in test [7] and -0.795 (inactive) in [9].
`COCCOC(=O)N1C(=O)[C@@]2(c3cc(C#CC4(O)CCCCCC4)ccc31)[C@H](C(N)=O)[C@H]1C(=O)O[C@H](c3ccccc3)[C@H](c3ccccc3)N1[C@@H]2c1ccccc1OCCO`: the composite z-score in test [1] worked out at 1.84; in test [2], 1.22; in test [3] it was 0.988; in test [4], 0.662; in [5], 1.17; in [6], 1.56. For the same molecule, the values for the composite z-score (in the test on Lefty1; in test [8]) were 0.569 and 0.26, respectively. The z-score in test [7] was -0.994; in [9], -0.806 (inactive).
`CC(C)(C)OC(=O)CC[C@@]1(C(=O)O)N=C(c2ccc(OCCCO)cc2)O[C@@H]1c1ccccc1CN=[N+]=[N-]`: the composite z-score is 2.7 in test [1]; 0.807 in [2]; 0.399 in test [3]; 0.85 in test [4]; 0.367 in test [5]; -0.279 in test [6]. Besides, the composite z-score in the test on Lefty1 is -0.816; in [8] it was 0.851. In addition, the z-score in test [7] is 0.792; in test [9], -2.19 (inactive).
For `CC(C)C(=C=CC[C@@H](O)c1ccccc1OCCO)C[C@@H](O)COCc1ccccc1`, the composite z-score in test [1] was -0.0424; in [2], 0.42; in test [3], -0.0011; in test [4], 0.807; in test [5], 1.28; in test [6], 1.45. The results for the composite z-score (with Lefty1; in test [8]) were 0.435 and 0.288, respectively. Besides, the z-score in test [7] was 1.88; in test [9] it was -2.5 (inactive).

The record behind these values is PubChem BioAssay.
